The values below come from PubChem BioAssay (NCI).

The panel holds about 83,000 compounds, 20% with a hit somewhere; the sample as a whole holds those more often.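 Negative percent growth values reflect cell death: -40 means 40% of the cells present at the start died, and -100 means all died.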 Values without a mark were called inactive. Active and inactive are the calls of the source. Rule for the calls: active = growth percent below 10; inactive = the rest.

Some test systems named below: NCI-H23 lung; NCI-H226 lung; NCI-H322M lung; HOP-62 NSCLC; NCI-H460 lung; HOP-92 NSCLC; NCI-H522 lung; A549/ATCC NSCLC; 786-0 renal; COLO 205 colon; DU-145 prostate; K-562 leukemia; MALME-3M melanoma; MDA-MB-231 breast; RXF 393 renal; SF-268 CNS; SF-295 CNS; SF-539 CNS; UACC-257 melanoma; M14 melanoma.
Holding throughout (assay): NCI-60 one-dose screen, 48 h (100 = growth as untreated, 0 = no growth, -100 = all killed)
Common to all, as to details: 10 µM unless noted

On to `CN(C)CCCC1(c2ccc(F)cc2)OCc2cc(-c3ccc(C(F)(F)F)nc3)ccc21` (stereo not given), for which the growth in the test on NCI-H23 lung is 80.6%; in the test on NCI-H226 lung, 90.6%; in the test with NCI-H322M lung, 84.7%; in the test with HOP-62 NSCLC, 83.3%; in the test with NCI-H460 lung, 72.9%; with HOP-92 NSCLC it was 51.1%. Further, the growth with NCI-H522 lung is 74.7%; in the test on A549/ATCC NSCLC, 71.4%; in the test on 786-0 renal, 72.7%; in the test on COLO 205 colon, 60.7%; in the test on DU-145 prostate, 83.6%; with K-562 leukemia it was 13.5%. The growth with MALME-3M melanoma is 34.9%; with MDA-MB-231 breast it was 72.6%; in the test on RXF 393 renal, 45.1%; in the test with SF-268 CNS it was 73.7%; in the test on SF-295 CNS it was 81.2%; with SF-539 CNS it was 80.8%. In addition, the growth in the test with UACC-257 melanoma is -31.8% (active); with M14 melanoma, 13.8%.

As for `C=C(C)[C@@H]1CC[C@]2(C(=O)N3CCN(C)CC3)CC[C@]3(C)[C@H](CC[C@@H]4[C@@]5(C)C/C(=C/c6ccc(C(F)(F)F)cc6)C(=O)C(C)(C)[C@@H]5CC[C@]43C)[C@@H]12`, the growth with NCI-H23 lung was 99.2%; with NCI-H226 lung, 101%; with NCI-H322M lung it was 96.5%; with HOP-62 NSCLC it was 96.6%; in the test on NCI-H460 lung, 97.9%; in the test with HOP-92 NSCLC, 78.1%. The growth in the test with NCI-H522 lung is 94.4%; in the test with A549/ATCC NSCLC, 92.6%; in the test with 786-0 renal it was 90.3%; in the test with COLO 205 colon it was 105%; with DU-145 prostate it was 104%; in the test with K-562 leukemia it was 72.9%. The growth is 90.8% in the test with MALME-3M melanoma; 94.9% in the test with MDA-MB-231 breast; 97.4% with RXF 393 renal; 92.8% with SF-268 CNS; 101% with SF-295 CNS; 88.6% in the test with SF-539 CNS. Moreover, the values for the growth with UACC-257 melanoma and in the test with M14 melanoma were 98.5% and 94.8%, respectively.

`NC(N)=N/N=C/c1ccc(-c2ccc(-c3ccc(Cl)cn3)s2)cc1`: the growth was 101% in the test with NCI-H23 lung; 88.6% in the test on NCI-H226 lung; 96.7% in the test on NCI-H322M lung; 93.8% with HOP-62 NSCLC; 88.1% in the test on NCI-H460 lung; 58.3% in the test on HOP-92 NSCLC. The growth in the test on NCI-H522 lung was 97.6%; with A549/ATCC NSCLC, 71.4%; in the test on 786-0 renal it was 63.8%; in the test on COLO 205 colon, 28.7%; with DU-145 prostate, 94.4%; in the test on K-562 leukemia, 1.08% (active). The growth is 101% in the test on MALME-3M melanoma; 76.8% in the test with MDA-MB-231 breast; 59.2% with RXF 393 renal; 88.2% in the test on SF-268 CNS; 102% in the test on SF-295 CNS; 85.9% with SF-539 CNS. Besides, the growth in the test with UACC-257 melanoma was 109%; in the test with M14 melanoma, 94.7%.

Turning to `Cc1nn(-c2ccc(Cl)cc2)c(=O)n1CCn1cnc2ccccc21`, the growth in the test with NCI-H23 lung was 96.2%; in the test with NCI-H226 lung, 103%; in the test on NCI-H322M lung it was 96.8%; in the test with HOP-62 NSCLC it was 101%; in the test on NCI-H460 lung, 107%; in the test with HOP-92 NSCLC, 101%. In addition, the growth was 85.3% in the test with NCI-H522 lung; 106% with A549/ATCC NSCLC; 87.4% in the test on 786-0 renal; 118% in the test with COLO 205 colon; 114% with DU-145 prostate; 97.1% with K-562 leukemia. In addition, the growth was 109% with MALME-3M melanoma; 111% in the test with MDA-MB-231 breast; 107% in the test on RXF 393 renal; 107% in the test with SF-268 CNS; 82.8% in the test on SF-295 CNS; 101% in the test on SF-539 CNS. The growth was 103% with UACC-257 melanoma and 96.7% with M14 melanoma.

On to `COc1ccc(C(=O)c2ccc(C)cc2)c(OC)c1OC`, for which the growth was 82.9% in the test on NCI-H23 lung; 90.1% with NCI-H226 lung; 111% in the test on NCI-H322M lung; 78.5% in the test on HOP-62 NSCLC; 87.1% in the test on NCI-H460 lung; 85.6% in the test with HOP-92 NSCLC. Besides, the growth is 81.8% in the test on NCI-H522 lung; 78.3% in the test on A549/ATCC NSCLC; 107% with 786-0 renal; 70.8% with COLO 205 colon; 89.8% in the test on DU-145 prostate; 40% in the test with K-562 leukemia. Further, the growth in the test on MALME-3M melanoma was 92.5%; in the test on MDA-MB-231 breast, 75.9%; with RXF 393 renal it was 86.1%; in the test with SF-268 CNS it was 85.9%; with SF-295 CNS, 74.5%; in the test on SF-539 CNS it was 77%. Moreover, the growth with UACC-257 melanoma is 82.9%; with M14 melanoma, 61.3%.

Take `CCNCCCn1c2c(c3ccc([N+](=O)[O-])cc3c1=O)C(=O)c1cc(OC)cnc1-2`: the growth in the test with NCI-H23 lung is -57.2% (active); with NCI-H226 lung, -44% (active); with NCI-H322M lung, 2.15% (active); in the test with HOP-62 NSCLC, -66.6% (active); with NCI-H460 lung it was -63% (active); in the test with HOP-92 NSCLC it was -11.5% (active). Also, the growth in the test on NCI-H522 lung was -16.1% (active); with A549/ATCC NSCLC, -81.8% (active); with 786-0 renal, -91.7% (active); with COLO 205 colon, -30.9% (active); with DU-145 prostate, 2.6% (active); in the test on K-562 leukemia it was -3.04% (active). Also, the growth with MALME-3M melanoma is -61.8% (active); in the test on MDA-MB-231 breast, -32.6% (active); with RXF 393 renal it was -85.8% (active); in the test with SF-268 CNS it was 1.69% (active); in the test with SF-295 CNS, -1.1% (active); in the test on SF-539 CNS, -48.2% (active). In addition, the figures for the growth in the test with UACC-257 melanoma and with M14 melanoma were -45.3% (active) and -37.1% (active), respectively.

As for `COc1ccc2c(c1)c(-c1nc(-c3c[nH]c4ncccc34)cs1)cn2CCN`, the growth is 68% with NCI-H23 lung; 70.6% in the test on NCI-H226 lung; 57.7% in the test on NCI-H322M lung; 58.3% with HOP-62 NSCLC; 45% with NCI-H460 lung; 29% in the test with HOP-92 NSCLC. Further, the growth is 65.6% with NCI-H522 lung; 48.2% with A549/ATCC NSCLC; 72.1% in the test on 786-0 renal; 32.2% in the test with COLO 205 colon; 59.7% in the test with DU-145 prostate; 41.5% in the test on K-562 leukemia. Besides, the growth in the test on MALME-3M melanoma was 81.6%; in the test on MDA-MB-231 breast, 53.7%; in the test on RXF 393 renal, 59.9%; in the test on SF-268 CNS, 80.1%; with SF-295 CNS it was 95.3%; with SF-539 CNS, 68.8%. For the same compound, the growth in the test with UACC-257 melanoma was 98.2%; with M14 melanoma it was 67.5%.
